Sampled rows, rich in hits. Any-hit rate of the full collection: about 3.5%.
GPR151 ag: activators of human GPR151; Q8TDV0; PathHunter beta-arrestin GPR151 cells, luminescence; activation, % at 11.2 µM; 1% of 650,000 active; AID 1508602; in the data active = activation above about 4.9%
MITF inh: human MITF inhibition, primary screen; O75030; AlphaScreen MITF homodimerization, bead proximity signal; inhibition, % at 2.6 µM; 0.91% of 650,000 active; AID 1259374; in the data active = inhibition above about 50%
FBW7 act: activators of human E3 ligase FBW7; Q969H0; AlphaScreen FBW7–phospho-cyclin E peptide binding, activator screen; normalized activity (activation), % at 26.1 µM; 0.13% of 650,000 active; AID 1259310; in the data active = normalized activity above about 1.9%;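 also: purified mutant Fbw7 with reduced substrate affinity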
Target sequence (Q969H0 whole entry, looked up): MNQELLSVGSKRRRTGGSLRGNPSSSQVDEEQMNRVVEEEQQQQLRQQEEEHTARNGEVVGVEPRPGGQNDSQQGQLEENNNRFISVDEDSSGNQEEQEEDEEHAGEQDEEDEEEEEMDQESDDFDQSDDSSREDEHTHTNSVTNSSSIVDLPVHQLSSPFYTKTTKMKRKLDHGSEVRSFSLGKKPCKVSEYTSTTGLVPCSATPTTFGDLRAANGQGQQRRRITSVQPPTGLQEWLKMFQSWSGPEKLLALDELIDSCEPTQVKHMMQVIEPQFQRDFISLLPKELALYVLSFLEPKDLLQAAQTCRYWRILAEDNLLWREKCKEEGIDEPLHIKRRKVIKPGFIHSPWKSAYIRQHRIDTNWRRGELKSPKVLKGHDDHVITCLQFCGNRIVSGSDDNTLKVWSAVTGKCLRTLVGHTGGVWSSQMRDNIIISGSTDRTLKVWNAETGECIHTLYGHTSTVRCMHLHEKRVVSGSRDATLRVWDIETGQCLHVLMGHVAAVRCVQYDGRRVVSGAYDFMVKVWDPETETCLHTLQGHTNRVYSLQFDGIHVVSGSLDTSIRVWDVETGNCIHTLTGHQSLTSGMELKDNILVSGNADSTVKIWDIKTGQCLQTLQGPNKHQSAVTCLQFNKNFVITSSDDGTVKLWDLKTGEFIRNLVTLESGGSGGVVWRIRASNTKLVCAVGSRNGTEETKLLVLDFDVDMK
TEAD-YAP inh: TEAD-YAP interaction inhibition; inhibition, % at 9.12 µM; 1.4% of 640,000 active; HEK-TIYL cells, TEAD-Gal4/YAP UAS-luciferase luminescence; in the data active = inhibition above about 32%
Hits are given with their value; 0 = inactive; ! = a repeat was not active.

SMILES | GPR151 ag | MITF inh | FBW7 act | TEAD-YAP inh
COc1cccc(C2=N/C(=C\c3ccccc3)C(=O)O2)c1 | 0 | 0 | 0 | 0
CC1(C)NC(=O)N(CC(O)COc2ccc3ccccc3c2Br)C1=O (stereo not given) | 0 | 0 | 0 | 0
CN(C)c1ccc(CN2CCN(CCO)CC2)cc1 | 0 | 76.9 | 0 | 0
NC(=O)c1ccccc1NC(=O)c1ccc(Cn2nnc3ccccc32)cc1 | 0 | 0 | 0 | 56.1
COc1ccc(COC(=O)C2=C(C)NC3=C(C(=O)CC(C)(C)C3)C2c2ccc(OC)cc2)cc1 (stereo not given) | 0 | 0 | 0 | 0
CN(C)c1ccc(/C=C/C(=O)/C=C/c2ccco2)cc1 | 0 | 63 | 0 | 0
Cc1cccc(NC(=O)CSc2nc(C)cc(C(F)(F)F)c2C#N)n1 | 0 | 0 | 0 | 88
FC(F)(F)c1cccc(CNc2ccnc(Nc3ccc(-n4ccnc4)cc3)n2)c1 | 0 | 0 | 0 | 36
CCc1ccc(N2C(=O)C3C(C2=O)C2C=CC3C23CC3)cc1 (stereo not given) | 0 | 0 | 0 | 0
Cc1ccc(/C=N/NC(=O)c2cc(C(C)C)[nH]n2)cc1 | 0 | 0 | 0 | 36
C=CCOC(=O)c1[nH]c2c(c1C)C(=O)CC(c1ccc(OC)cc1)C2 (stereo not given) | 0 | 0 | 0 | 0
Cc1cc2nc(-c3cc(N)ccc3O)oc2cc1C | 0 | 0 | 0 | 65
CCOc1ccc(-c2cc(=O)c3cc(O)ccc3o2)cc1 | 0 | 0 | 0 | 47.0
Cc1ccc(NC(=O)c2sc3nc(N)c(C#N)cc3c2N)cc1F | 0 | 0 | 22.0 | 0
Cc1nc2ccccc2c(=O)n1-c1cccc(NC(=O)c2c(F)cccc2Cl)c1 | 0 | 0 | 0 | 0
CC(CNC(=O)c1ccc(I)cc1)CN(C)C (stereo not given) | 0 | 0 | 0 | 0
N[C@@H](Cc1ccc(O)c(O)c1)C(=O)O | 0 | 79! | 0 | 0
Cc1ccc(C)c(C(=O)c2ccc(N)cc2)c1 | 0 | 0 | 0 | 0
COc1ccccc1CNC(=O)CSc1nc(-c2ccccc2)cn1N | 0 | 0 | 0 | 0
O=C(O)Cc1c(-c2ccccc2)c2cc(Br)ccc2[nH]c1=O | 0 | 0 | 0 | 0
Cc1cnc(Nc2ccccc2)nc1Nc1ccc(N2CCOCC2)cc1 | 0 | 0 | 0 | 62
Cc1ccc(NC(=O)c2cc(=O)c3ccccc3o2)cc1Cl | 0 | 0 | 0 | 0
COc1ccc(Nc2nc(-c3ccc(C(C)(C)C)cc3)nc3ccccc23)cc1 | 0 | 0 | 0 | 86
CC(=O)Nc1ccc(Nc2cc(C)nc(Nc3nccc4ccccc34)n2)cc1 | 0 | 0 | 0 | 65
O=C(Cn1ncc2c(=O)oc3ccccc3c21)N1CCN(c2cccc(Cl)c2)CC1 | 0 | 0 | 0 | 41.1
SMILES | GPR151 ag | MITF inh | FBW7 act | TEAD-YAP inh
CCCNc1ccc2ncc(-c3cccc(C(N)=O)c3)n2n1 | 0 | 0 | 0 | 33
CCOc1ccccc1C(=O)Nc1cccc(C(F)(F)F)c1 | 0 | 0 | 0 | 0
C/C(=N\N=C1/NC(=O)C(CC(=O)O)S1)c1ccc2ccccc2c1O (stereo not given) | 0 | 83 | 0 | 0
C/C(=N/NC(=O)c1ccc(O)c(O)c1)c1ccc(C)cc1 | 0 | 0 | 0 | 0
COc1ccc(Cl)cc1C(=O)N1CCN(c2ccccc2)CC1 | 0 | 0 | 0 | 49.6
N=C1S/C(=C\c2ccc(Cl)cc2Cl)C(=O)N1c1nonc1N | 0 | 0 | 0 | 0
O=C(Nc1cc(C(F)(F)F)ccc1Cl)c1ccc(Cl)c([N+](=O)[O-])c1 | 0 | 0 | 0 | 45
O=C(CSc1n[nH]c(COc2ccc(Cl)cc2)n1)Nc1ccc(F)c([N+](=O)[O-])c1 | 0 | 0 | 0 | 0
Cc1ccc(CC(=O)Nc2ccncc2)cc1 | 0 | 0 | 0 | 42
Oc1c(I)cc(I)c2cccnc12 | 0 | 0 | 0 | 52.1
COc1cccc(CNC(=O)c2cc(I)ccc2O)c1 | 0 | 0 | 0 | 0
COc1ccccc1NC(=O)COc1ccc(C#N)cc1 | 0 | 0 | 0 | 0
Cc1ccc(-c2cnc3c(Nc4ccc(O)cc4)nccn23)cc1 | 0 | 0 | 0 | 0
COc1ccc(CCNC(=O)c2cccc(Nc3ccncc3)n2)cc1 | 0 | 0 | 0 | 0
COc1ccc(CC(=O)N2CCC(c3nc(C)ncc3-c3ccncc3)CC2)cc1 | 0 | 0 | 2.4 | 0
Oc1ccc(Nc2nc(-c3ccc(O)c(O)c3)cs2)cc1 | 0 | 53.9 | 0 | 0
O=C(NCc1cccs1)Nc1ccc2c(c1)N(C(=O)c1ccccc1)CCC2 | 0 | 0 | 0 | 0
Cc1cccc(-n2ncc3c(N4CCCC4)ncnc32)c1 | 0 | 0 | 0 | 51.7
CCN(CC)C(=O)Sc1nc2ccccc2s1 | 0 | 0 | 0 | 44
COc1ccc(-c2csc(=Nc3cccc(C(F)(F)F)c3)n2CCc2ccccc2)cc1F | 0 | 0 | 0 | 0
CC(=O)Nc1cccc(NC(=O)c2cn(-c3ccc(C)c(C)c3)c(=O)c3ccccc23)c1 | 0 | 0 | 0 | 44.3
COc1ccc(Nc2ccnc3c(-c4ccc(O)cc4)cnn23)cn1 | 0 | 0 | 0 | 91
CC(C)(C)NC(=O)N1CCCN(c2ccc(C(F)(F)F)cn2)CC1 | 0 | 0 | 0 | 0
COc1ccccc1-n1c(SCC(=O)Nc2ccc(C)cc2)nnc1-c1ccncc1 | 0 | 0 | 0 | 0
CC(Oc1ccccc1F)C(=O)Nc1cccc(-c2ccc(N3CCOCC3)nn2)c1 (stereo not given) | 0 | 0 | 0 | 41.6
SMILES | GPR151 ag | MITF inh | FBW7 act | TEAD-YAP inh
O=C1NC(O)(C(F)(F)F)C(=O)NC1Cc1ccccc1 (stereo not given) | 0 | 0 | 0 | 0
Cc1ccc(Nc2nnc(SCC(=O)N3CCOCC3)s2)cc1 | 0 | 0 | 0 | 0
Cn1c(=NC(=O)c2cc(S(=O)(=O)N3CCOCC3)ccc2F)sc2ccccc21 | 0 | 0 | 0 | 0
CCc1ccccc1NC1C=CS(=O)(=O)C1 (stereo not given) | 0 | 0 | 0 | 34
COc1ccc(C(=O)Nc2nc3c(Cl)cccc3s2)c(OC)c1 | 0 | 0 | 0 | 78
COc1ccc(-c2cc(NC(=NCc3ccco3)SC)n[nH]2)c(OC)c1 | 0 | 0 | 0 | 0
Nc1nonc1-c1noc(COc2ccc(F)cc2F)n1 | 0 | 0 | 0 | 0
N#CC1=C2SCC(O)(c3ccccc3)N2C(=O)CC1c1ccccc1F (stereo not given) | 0 | 0 | 0 | 0
CCN(CC)C(=O)C1CCCN(C(=O)c2cc(COc3ccc4ncccc4c3)on2)C1 (stereo not given) | 0 | 0 | 0 | 0
Cc1cc2nnc(SCC(=O)N3c4ccccc4CC3C)n2c(N)n1 (stereo not given) | 0 | 0 | 0 | 0
COc1ccc(CCNc2nc(NCCN3CCOCC3)nc3c2ncn3-c2ccsc2)cc1 | 0 | 0 | 0 | 0
O=C1CC/C(=N\Nc2nc3ccccc3s2)C1 | 0 | 0 | 0 | 0
COc1cccc(C(=O)C[n+]2cc(-c3ccc(F)cc3)n(C)c2N)c1 | 0 | 0 | 0 | 85
CSCC(C)N1CCC(Oc2ccc(C(=O)NCc3ccncc3)cc2)CC1 (stereo not given) | 0 | 0 | 0 | 0
Cc1cc(C)c(NC(=O)c2ccc(Cl)cc2)c([N+](=O)[O-])c1 | 0 | 0 | 0 | 42
COc1ccc(CNS(=O)(=O)c2ccc(C3CNC(=O)C3)cc2)cc1 (stereo not given) | 0 | 0 | 0 | 0
O=C(Cc1ccccc1)Nn1c(SCC(=O)c2ccc(F)cc2)nc2ccccc2c1=O | 0 | 0 | 0 | 0

Screening data: PubChem BioAssay, The Scripps Research Institute Molecular Screening Center
